Targets with a hit are over-represented here; the source holds about 8,800 in all. About 0.5% of all pairs of compound and target were hits. Values without a mark were called inactive.
These targets were tested with C=CC(=O)N1CCC[C@@H](n2nc(-c3ccc(Oc4ccccc4)cc3)c3c(N)ncnc32)C1 [ibrutinib] (assay: log2 fold change, soluble protein after heating vs DMSO (PISA); higher = thermal stabilisation; K562 lysate, 10 uM; active = over 0.2 and 3.5 SD of the protein, either way, in both replicates (recomputed)).
Summary of the method: (§1)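 Pellets of K562 cells were dounce-homogenised in PBS pH 7.4 with 1 mM MgCl2, and the crude extract was held at 1 mg/mL protein for a 30 min treatment with 10 μM compound. Aliquots were heated for 3 min over 48°C-58°C and pooled before NP-40 was added to 0.5% at 4°C. The supernatant from 21,000xg for 90 min was quantified by TMTpro 16plex LC-MS/MS with channel sums equalised. Values are reported from duplicates as log-two fold change in thermal stability relative to solvent controls.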

Sequence of UniProt Q99661 (Q99661 whole entry, looked up): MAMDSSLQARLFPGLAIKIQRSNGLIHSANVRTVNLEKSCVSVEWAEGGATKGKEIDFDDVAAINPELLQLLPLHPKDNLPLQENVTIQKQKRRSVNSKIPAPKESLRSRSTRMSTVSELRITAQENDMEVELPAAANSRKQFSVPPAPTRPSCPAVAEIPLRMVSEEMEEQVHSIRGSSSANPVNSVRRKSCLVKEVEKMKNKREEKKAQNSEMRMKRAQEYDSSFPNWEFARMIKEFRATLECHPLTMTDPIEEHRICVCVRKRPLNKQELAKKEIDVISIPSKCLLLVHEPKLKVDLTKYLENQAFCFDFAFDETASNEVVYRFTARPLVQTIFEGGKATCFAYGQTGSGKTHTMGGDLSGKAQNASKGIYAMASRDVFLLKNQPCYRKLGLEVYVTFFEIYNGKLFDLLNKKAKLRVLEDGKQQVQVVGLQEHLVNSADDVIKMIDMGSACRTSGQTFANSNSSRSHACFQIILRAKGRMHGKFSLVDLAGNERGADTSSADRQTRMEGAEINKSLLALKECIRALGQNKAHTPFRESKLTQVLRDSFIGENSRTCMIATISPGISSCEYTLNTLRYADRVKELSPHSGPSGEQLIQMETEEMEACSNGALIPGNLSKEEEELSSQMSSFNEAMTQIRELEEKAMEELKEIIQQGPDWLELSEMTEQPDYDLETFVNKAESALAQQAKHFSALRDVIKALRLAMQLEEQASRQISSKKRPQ
Sequence of UniProt Q9NZB8 (Q9NZB8 whole entry, looked up): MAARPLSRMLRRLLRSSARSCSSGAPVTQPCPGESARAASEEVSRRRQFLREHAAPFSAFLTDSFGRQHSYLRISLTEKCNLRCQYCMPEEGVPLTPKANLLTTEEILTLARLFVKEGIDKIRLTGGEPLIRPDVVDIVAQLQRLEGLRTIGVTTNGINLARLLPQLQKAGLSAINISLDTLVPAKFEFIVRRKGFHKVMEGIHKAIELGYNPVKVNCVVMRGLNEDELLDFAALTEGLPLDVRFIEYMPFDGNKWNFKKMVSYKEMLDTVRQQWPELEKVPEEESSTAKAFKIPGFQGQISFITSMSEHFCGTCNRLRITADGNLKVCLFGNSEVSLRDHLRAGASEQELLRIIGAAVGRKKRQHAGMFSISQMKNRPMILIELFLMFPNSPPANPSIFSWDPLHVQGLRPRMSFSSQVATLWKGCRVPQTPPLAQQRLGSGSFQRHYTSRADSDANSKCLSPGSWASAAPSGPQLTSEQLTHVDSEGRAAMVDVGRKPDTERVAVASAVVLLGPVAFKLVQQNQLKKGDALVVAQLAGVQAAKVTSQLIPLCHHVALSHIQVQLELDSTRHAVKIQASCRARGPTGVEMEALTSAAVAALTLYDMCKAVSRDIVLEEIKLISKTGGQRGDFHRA
Sequence of UniProt Q9H9A6 (Q9H9A6 whole entry, looked up): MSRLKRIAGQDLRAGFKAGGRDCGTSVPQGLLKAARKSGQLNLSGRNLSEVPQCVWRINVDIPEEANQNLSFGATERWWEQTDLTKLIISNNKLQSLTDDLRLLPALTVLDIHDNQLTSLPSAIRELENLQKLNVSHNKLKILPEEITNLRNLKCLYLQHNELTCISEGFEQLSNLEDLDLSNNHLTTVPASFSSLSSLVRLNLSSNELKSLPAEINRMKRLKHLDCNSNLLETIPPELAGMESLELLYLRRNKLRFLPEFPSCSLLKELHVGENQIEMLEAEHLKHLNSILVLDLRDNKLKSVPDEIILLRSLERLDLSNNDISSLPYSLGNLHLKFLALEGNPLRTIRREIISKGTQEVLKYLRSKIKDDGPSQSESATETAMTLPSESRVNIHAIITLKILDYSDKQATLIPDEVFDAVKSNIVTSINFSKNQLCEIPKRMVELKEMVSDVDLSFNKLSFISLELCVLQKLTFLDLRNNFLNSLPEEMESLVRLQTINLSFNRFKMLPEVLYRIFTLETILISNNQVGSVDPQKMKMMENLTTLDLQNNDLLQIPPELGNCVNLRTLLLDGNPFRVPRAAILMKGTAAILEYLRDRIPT
Sequence of UniProt Q96RQ3 (Q96RQ3 whole entry, looked up): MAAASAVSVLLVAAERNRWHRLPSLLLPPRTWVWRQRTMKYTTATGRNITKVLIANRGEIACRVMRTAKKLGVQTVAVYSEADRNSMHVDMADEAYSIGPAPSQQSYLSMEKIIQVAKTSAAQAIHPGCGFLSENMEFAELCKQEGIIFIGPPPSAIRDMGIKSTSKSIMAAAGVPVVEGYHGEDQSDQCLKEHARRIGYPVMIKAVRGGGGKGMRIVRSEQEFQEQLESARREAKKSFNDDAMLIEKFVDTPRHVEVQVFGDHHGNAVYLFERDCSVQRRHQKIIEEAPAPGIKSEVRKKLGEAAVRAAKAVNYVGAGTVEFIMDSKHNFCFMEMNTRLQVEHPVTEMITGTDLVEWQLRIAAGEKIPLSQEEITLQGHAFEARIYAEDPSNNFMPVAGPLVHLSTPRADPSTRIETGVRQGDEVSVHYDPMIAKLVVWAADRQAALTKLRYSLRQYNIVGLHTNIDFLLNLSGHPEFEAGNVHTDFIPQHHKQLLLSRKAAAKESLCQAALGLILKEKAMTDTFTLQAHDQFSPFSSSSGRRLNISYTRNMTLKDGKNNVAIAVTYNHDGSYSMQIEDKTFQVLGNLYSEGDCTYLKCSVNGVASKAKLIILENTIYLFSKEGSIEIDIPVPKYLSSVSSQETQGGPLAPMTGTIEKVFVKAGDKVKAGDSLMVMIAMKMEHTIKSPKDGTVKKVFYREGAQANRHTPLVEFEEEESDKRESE
Sequence of UniProt P45984 (P45984 whole entry, looked up): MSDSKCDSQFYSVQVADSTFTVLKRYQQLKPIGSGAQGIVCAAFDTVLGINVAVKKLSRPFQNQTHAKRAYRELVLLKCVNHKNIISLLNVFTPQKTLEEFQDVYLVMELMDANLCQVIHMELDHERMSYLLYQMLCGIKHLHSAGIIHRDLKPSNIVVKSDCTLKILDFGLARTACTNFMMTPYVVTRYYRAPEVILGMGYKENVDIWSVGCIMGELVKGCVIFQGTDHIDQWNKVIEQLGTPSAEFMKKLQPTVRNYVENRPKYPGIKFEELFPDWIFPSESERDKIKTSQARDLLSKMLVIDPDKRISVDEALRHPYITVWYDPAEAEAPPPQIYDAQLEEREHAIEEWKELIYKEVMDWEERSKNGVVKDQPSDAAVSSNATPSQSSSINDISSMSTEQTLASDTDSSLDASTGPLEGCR
Sequence of UniProt Q09328 (Q09328 whole entry, looked up): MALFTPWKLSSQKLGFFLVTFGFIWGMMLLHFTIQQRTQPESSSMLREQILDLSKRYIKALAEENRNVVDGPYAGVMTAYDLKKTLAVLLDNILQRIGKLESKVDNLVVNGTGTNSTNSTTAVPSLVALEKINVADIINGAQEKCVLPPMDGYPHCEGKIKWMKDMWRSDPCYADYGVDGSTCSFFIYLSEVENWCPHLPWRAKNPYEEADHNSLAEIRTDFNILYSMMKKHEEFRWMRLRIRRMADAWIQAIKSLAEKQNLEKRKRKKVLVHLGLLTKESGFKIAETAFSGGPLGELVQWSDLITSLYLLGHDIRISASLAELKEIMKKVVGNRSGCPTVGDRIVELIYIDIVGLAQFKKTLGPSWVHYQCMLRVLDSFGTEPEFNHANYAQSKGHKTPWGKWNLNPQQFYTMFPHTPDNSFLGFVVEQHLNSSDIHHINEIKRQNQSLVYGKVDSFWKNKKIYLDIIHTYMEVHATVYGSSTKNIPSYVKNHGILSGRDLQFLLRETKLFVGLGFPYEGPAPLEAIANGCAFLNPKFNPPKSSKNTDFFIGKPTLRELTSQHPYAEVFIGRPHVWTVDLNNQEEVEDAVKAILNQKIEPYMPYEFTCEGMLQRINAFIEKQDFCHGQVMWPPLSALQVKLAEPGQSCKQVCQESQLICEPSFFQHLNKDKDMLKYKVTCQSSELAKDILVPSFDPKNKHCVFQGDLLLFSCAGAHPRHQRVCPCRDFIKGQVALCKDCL
Sequence of UniProt Q8IYU8 (Q8IYU8 whole entry, looked up): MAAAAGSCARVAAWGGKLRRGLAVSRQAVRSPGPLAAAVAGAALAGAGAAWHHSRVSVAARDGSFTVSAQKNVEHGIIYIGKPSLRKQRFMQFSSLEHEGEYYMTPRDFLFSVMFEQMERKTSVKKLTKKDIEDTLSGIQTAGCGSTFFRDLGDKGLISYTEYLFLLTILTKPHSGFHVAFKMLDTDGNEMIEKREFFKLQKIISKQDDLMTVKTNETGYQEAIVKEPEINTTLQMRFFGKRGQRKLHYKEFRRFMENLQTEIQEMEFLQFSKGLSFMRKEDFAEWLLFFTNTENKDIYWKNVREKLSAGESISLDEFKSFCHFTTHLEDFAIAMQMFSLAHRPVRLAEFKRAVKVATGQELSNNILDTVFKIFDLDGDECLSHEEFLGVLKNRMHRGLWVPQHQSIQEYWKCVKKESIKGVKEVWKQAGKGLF
Sequence of UniProt Q02750 (Q02750 whole entry, looked up): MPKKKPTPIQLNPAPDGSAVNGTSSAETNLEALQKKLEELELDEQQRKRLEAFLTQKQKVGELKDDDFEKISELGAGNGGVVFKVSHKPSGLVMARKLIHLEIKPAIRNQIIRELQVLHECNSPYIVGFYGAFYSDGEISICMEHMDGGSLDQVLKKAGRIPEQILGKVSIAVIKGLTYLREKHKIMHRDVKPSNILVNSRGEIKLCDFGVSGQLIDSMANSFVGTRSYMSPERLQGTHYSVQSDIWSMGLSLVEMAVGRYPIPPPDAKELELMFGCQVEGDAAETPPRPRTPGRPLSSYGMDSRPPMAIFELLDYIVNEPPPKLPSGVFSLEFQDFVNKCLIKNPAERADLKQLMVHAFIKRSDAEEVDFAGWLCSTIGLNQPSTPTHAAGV
Sequence of UniProt Q9NWR8 (Q9NWR8 whole entry, looked up): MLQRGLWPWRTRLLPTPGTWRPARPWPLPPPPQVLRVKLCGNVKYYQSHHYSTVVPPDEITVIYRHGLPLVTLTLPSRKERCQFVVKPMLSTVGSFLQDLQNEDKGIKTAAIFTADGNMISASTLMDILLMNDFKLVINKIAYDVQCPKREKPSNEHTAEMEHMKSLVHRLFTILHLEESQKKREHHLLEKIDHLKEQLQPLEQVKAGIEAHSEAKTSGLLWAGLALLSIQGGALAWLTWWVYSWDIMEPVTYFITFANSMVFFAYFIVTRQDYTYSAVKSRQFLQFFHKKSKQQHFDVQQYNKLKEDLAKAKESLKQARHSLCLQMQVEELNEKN

Q: For MARK2 (UniProt E9PC69), which log2 fold change is on record?
A: 0.139

Q: For MICU1 isoform 3 (UniProt Q9BPX6), which log2 fold change is on record?
A: -0.011

Q: Which log2 fold change does the source give for MED12 isoform 2 (UniProt Q93074) here?
A: 0.004

Q: How did the log2 fold change turn out when LYAR (UniProt Q9NX58) was run?
A: -0.009

Q: For MLH1 (UniProt P40692), which log2 fold change is on record?
A: 0.01

Q: For MIPEP (UniProt Q99797), which log2 fold change is on record?
A: 0.041

Q: With MAD2L1BP isoform 3 (UniProt Q15013) as the target, how does the log2 fold change read?
A: -0.016

Q: For LIG4 (UniProt P49917), which log2 fold change is on record?
A: 0.056

Q: For MCUB (UniProt Q9NWR8), which log2 fold change is on record?
A: 0.127

Q: MOCS1 isoform 8 (UniProt Q9NZB8) was tested. Which log2 fold change did it give?
A: 0.186

Q: MAP3K4 (UniProt Q9Y6R4) was tested. Which log2 fold change did it give?
A: 0.046

Q: Which log2 fold change does the source give for MAPKAPK2 (UniProt P49137) here?
A: 0.05

Q: MAPK9 (UniProt P45984) was tested. Which log2 fold change did it give?
A: -0.024

Q: MCMBP isoform 2 (UniProt Q9BTE3) was tested. Which log2 fold change did it give?
A: -0.032

Q: With MRPL15 (UniProt Q9P015) as the target, how does the log2 fold change read?
A: 0.003

Q: MRPL10 isoform 2 (UniProt Q7Z7H8) was tested. Which log2 fold change did it give?
A: -0.062

Q: Which log2 fold change does the source give for MORC3 (UniProt Q14149) here?
A: 0.004

Q: Which log2 fold change does the source give for LRRC40 (UniProt Q9H9A6) here?
A: 0.017

Q: How did the log2 fold change turn out when LARP4B (UniProt Q92615) was run?
A: 0

Q: Which log2 fold change does the source give for MAP1S (UniProt Q66K74) here?
A: -0.008

Q: For LTN1 isoform 3 (UniProt O94822), which log2 fold change is on record?
A: -0.036

Q: With MCCC1 (UniProt Q96RQ3) as the target, how does the log2 fold change read?
A: 0.034

Q: How did the log2 fold change turn out when MAP2K1 (UniProt Q02750) was run?
A: 0.204

Q: How did the log2 fold change turn out when MORC2 (UniProt Q9Y6X9) was run?
A: 0.065

Q: Which log2 fold change does the source give for KNSTRN (UniProt Q9Y448) here?
A: -0.017

Q: With MORF4L1 isoform 2 (UniProt Q9UBU8) as the target, how does the log2 fold change read?
A: -0.038

Q: KIF2C (UniProt Q99661) was tested. Which log2 fold change did it give?
A: 0.004

Q: With MRPL30 isoform 2 (UniProt Q8TCC3) as the target, how does the log2 fold change read?
A: 0.01

Q: With L3HYPDH (UniProt Q96EM0) as the target, how does the log2 fold change read?
A: -0.004

Q: MED16 (UniProt Q9Y2X0) was tested. Which log2 fold change did it give?
A: -0.113

Q: Which log2 fold change does the source give for KIFC1 (UniProt Q9BW19) here?
A: 0.021

Q: With MGAT5 (UniProt Q09328) as the target, how does the log2 fold change read?
A: 0.038

Q: MICU2 (UniProt Q8IYU8) was tested. Which log2 fold change did it give?
A: 0.036

Q: With MAPKAPK3 (UniProt Q16644) as the target, how does the log2 fold change read?
A: 0.011

Q: With KIF4A (UniProt O95239) as the target, how does the log2 fold change read?
A: 0.011

Q: MAP11 (UniProt Q8WVR3) was tested. Which log2 fold change did it give?
A: 0.064

Q: How did the log2 fold change turn out when KLC2 (UniProt Q9H0B6) was run?
A: 0.021

Q: With MAP2K5 (UniProt Q13163) as the target, how does the log2 fold change read?
A: 0.007

Q: How did the log2 fold change turn out when METTL7A (UniProt Q9H8H3) was run?
A: 0.113

These targets were tested with CC(=O)c1cnc2ccc(-c3cc(Cl)c(O)c(Cl)c3)nc2c1N[C@H]1CC[C@H](CN(C)C)CC1 in the same assay as above.
Summary of the method: as §1

Q: How did the log2 fold change turn out when MARK2 (UniProt E9PC69) was run?
A: -0.053

Q: How did the log2 fold change turn out when MICU1 isoform 3 (UniProt Q9BPX6) was run?
A: -0.021

Q: MED12 isoform 2 (UniProt Q93074) was tested. Which log2 fold change did it give?
A: -0.019

Q: LYAR (UniProt Q9NX58) was tested. Which log2 fold change did it give?
A: -0.035

Q: With MLH1 (UniProt P40692) as the target, how does the log2 fold change read?
A: -0.009

Q: How did the log2 fold change turn out when MIPEP (UniProt Q99797) was run?
A: 0.054

Q: Which log2 fold change does the source give for MAD2L1BP isoform 3 (UniProt Q15013) here?
A: -0.099

Q: For LIG4 (UniProt P49917), which log2 fold change is on record?
A: 0.174

Q: How did the log2 fold change turn out when MCUB (UniProt Q9NWR8) was run?
A: 0.013

Q: MOCS1 isoform 8 (UniProt Q9NZB8) was tested. Which log2 fold change did it give?
A: 0.08

Q: How did the log2 fold change turn out when MAP3K4 (UniProt Q9Y6R4) was run?
A: 0.19

Q: For MAPKAPK2 (UniProt P49137), which log2 fold change is on record?
A: 0.385 (active)

Q: How did the log2 fold change turn out when MAPK9 (UniProt P45984) was run?
A: 0.234 (active)

Q: For MCMBP isoform 2 (UniProt Q9BTE3), which log2 fold change is on record?
A: -0.055

Q: How did the log2 fold change turn out when MRPL15 (UniProt Q9P015) was run?
A: -0.078

Q: With MRPL10 isoform 2 (UniProt Q7Z7H8) as the target, how does the log2 fold change read?
A: -0.013

Q: For MORC3 (UniProt Q14149), which log2 fold change is on record?
A: -0.023

Q: With LRRC40 (UniProt Q9H9A6) as the target, how does the log2 fold change read?
A: 0.011

Q: Which log2 fold change does the source give for LARP4B (UniProt Q92615) here?
A: 0.005

Q: For MAP1S (UniProt Q66K74), which log2 fold change is on record?
A: -0.026

Q: With LTN1 isoform 3 (UniProt O94822) as the target, how does the log2 fold change read?
A: 0.018

Q: MCCC1 (UniProt Q96RQ3) was tested. Which log2 fold change did it give?
A: -0.033

Q: For MAP2K1 (UniProt Q02750), which log2 fold change is on record?
A: 0.519 (active)

Q: With MORC2 (UniProt Q9Y6X9) as the target, how does the log2 fold change read?
A: 0.02

Q: KNSTRN (UniProt Q9Y448) was tested. Which log2 fold change did it give?
A: 0.018

Q: For MORF4L1 isoform 2 (UniProt Q9UBU8), which log2 fold change is on record?
A: -0.012

Q: Which log2 fold change does the source give for KIF2C (UniProt Q99661) here?
A: 0.014

Q: Which log2 fold change does the source give for MRPL30 isoform 2 (UniProt Q8TCC3) here?
A: 0.043

Q: L3HYPDH (UniProt Q96EM0) was tested. Which log2 fold change did it give?
A: 0.039

Q: For MED16 (UniProt Q9Y2X0), which log2 fold change is on record?
A: -0.012

Q: KIFC1 (UniProt Q9BW19) was tested. Which log2 fold change did it give?
A: -0.002

Q: Which log2 fold change does the source give for MGAT5 (UniProt Q09328) here?
A: 0.014

Q: How did the log2 fold change turn out when MICU2 (UniProt Q8IYU8) was run?
A: -0.095

Q: MAPKAPK3 (UniProt Q16644) was tested. Which log2 fold change did it give?
A: 0.026

Q: How did the log2 fold change turn out when KIF4A (UniProt O95239) was run?
A: 0.007

Q: MAP11 (UniProt Q8WVR3) was tested. Which log2 fold change did it give?
A: 0.072

Q: KLC2 (UniProt Q9H0B6) was tested. Which log2 fold change did it give?
A: 0.01

Q: For MAP2K5 (UniProt Q13163), which log2 fold change is on record?
A: -0.013

Q: How did the log2 fold change turn out when METTL7A (UniProt Q9H8H3) was run?
A: -0.055

Reference: the supplement of paper PMC10849652
